Sampled rows, rich in hits. Any-hit rate of the full collection: about 0.54%.
PDI inh: inhibitors of human PDI, primary screen, biochemical, turbidity, single point, plate reader. Protein disulfide-isomerase (Homo sapiens), P07237. inhibition, % at 10 µM. PDI insulin aggregation turbidity, A650, 90 min. hit rate 0.052% among 350,000;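 active = mean inhibition across replicates of 30% or more, whatever share of single replicates reach that level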
Target sequence (P07237 whole entry, looked up): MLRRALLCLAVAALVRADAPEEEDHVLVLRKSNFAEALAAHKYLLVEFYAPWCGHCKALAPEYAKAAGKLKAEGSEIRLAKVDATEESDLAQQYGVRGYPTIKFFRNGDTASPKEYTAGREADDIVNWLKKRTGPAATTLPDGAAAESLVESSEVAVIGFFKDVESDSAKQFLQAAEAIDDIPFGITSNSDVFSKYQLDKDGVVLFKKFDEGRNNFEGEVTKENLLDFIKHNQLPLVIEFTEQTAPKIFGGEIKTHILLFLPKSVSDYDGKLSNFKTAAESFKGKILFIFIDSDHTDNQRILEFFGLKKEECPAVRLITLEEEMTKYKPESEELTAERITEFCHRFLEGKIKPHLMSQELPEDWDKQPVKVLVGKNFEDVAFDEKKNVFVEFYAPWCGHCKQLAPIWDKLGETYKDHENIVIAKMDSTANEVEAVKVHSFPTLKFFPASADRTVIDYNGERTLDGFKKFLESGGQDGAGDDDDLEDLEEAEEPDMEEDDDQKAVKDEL
Efflux pump inh: inhibitors of Candida efflux pumps in yeast, primary screen, S. cerevisiae, Nile Red, multiplex. S. cerevisiae Candida pump triplex. inhibition, % at 10 µM. hit rate 0.44% among 330,000. AID 485275, 2010;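 active = plate passing quality check with inhibition over a set limit, or well fluorescence over plate mean plus 4 SD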;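 note: Nile Red retained in pooled yeast measured as flow cytometry median fluorescence; 0% = buffer negative control and 100% = Enniatin B positive control; higher means more Nile Red kept so more efflux inhibition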
ERp5 block: inhibitors of ERp5-driven insulin aggregation, primary screen, biochemical, turbidity, absorbance 650 nm, single point. Protein disulfide-isomerase A6 (Homo sapiens), Q15084. 90 min. inhibition, % at 9.99 µM. hit rate 0.05% among 350,000;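 active = mean replicate inhibition above about 25%, with every replicate also reaching it, limit read from the data, passing the limit was not always enough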
PvdQ acylase: P. aeruginosa PvdQ acylase inhibitors, primary screen, biochemical, fluorescence, plate reader and imaging, single point; PvdQ acylase [Pseudomonas aeruginosa LESB58]; purified PvdQ acylase; inhibition, % at 10 µM; hit rate 0.063% among 340,000; AID 488965, 2010; in the data active = inhibition above about 30%, passing the limit was not always enough;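 note: 0% = vehicle neutral wells and 100% = reference inhibitor wells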
Rtt109 HAT inh: inhibitors of C. albicans Rtt109/Vps75 HAT, primary screen, biochemical, ThioGlo CoA-SH fluorescence, plate reader; inhibition, % at 34.9 µM; Histone acetyltransferase RTT109 (Candida albicans (strain SC5314 / ATCC MYA-2876)), …; hit rate 0.16% among 330,000; AID 540336, 2011; purified Rtt109/Vps75, 4 h;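 active = inhibition of at least 50% in every replicate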
Cmpd fluor yeast: counter-screen for efflux pump inhibitors: compound fluorescence. hit rate 4% among 1,700. shares compounds with Efflux pump inh. fluorescence ratio to DMSO, % at 10 µM. S. cerevisiae AD/pABC3, flow cytometry;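 active = fluorescence ratio to DMSO above its plate's cutoff, the plate mean ratio plus 5 SD, cut at about 210% in these data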;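 note: unstained yeast with no Nile Red so the signal is compound autofluorescence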
CaMdr1 efflux inh: inhibitors of Candida albicans Mdr1 efflux, confirmation, flow cytometry, singleplex, Cherry Pick1 set; shares compounds with Efflux pump inh; S. cerevisiae AD/CaMDR1, Nile Red efflux; inhibition, % at 10 µM; hit rate 1% among 1,700; AID 588518, 2011; in the data active = inhibition above about 26%;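 note: 0% = DMSO vehicle and 100% = reference inhibitor; higher means more Nile Red retained so more efflux inhibition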
Cdr2 pump inh: inhibitors of Candida albicans Cdr2 efflux pump, confirmation, S. cerevisiae AD/CaCDR2, flow cytometry, cherry pick 1, singleplex. shares compounds with Efflux pump inh. Nile Red retention. Nile Red retention ratio vs DMSO, % at 10 µM. hit rate 4% among 1,700. AID 588520, 2011; in the data active = Nile Red retention ratio vs DMSO above about 190%;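 note: higher ratio means more blocking of Cdr2 efflux of the dye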
CaCdr1 efflux inh: inhibitors of Candida albicans Cdr1 efflux pump, confirmation, S. cerevisiae AD/CaCDR1, flow cytometry, cherry pick 1, singleplex; shares compounds with Efflux pump inh; Nile Red efflux; inhibition, % at 10 µM; hit rate 1% among 1,700;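 active = inhibition above the screen-wide mean plus twice its standard deviation, cut at about 32% in these data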
* = called active by the depositor.

Screening O=C(Oc1ccc2c(=O)c(Oc3ccc4ccccc4c3)coc2c1)c1cncc(Br)c1 returned PDI inh 3, Efflux pump inh 1.2*, ERp5 block -5, PvdQ acylase -5, Rtt109 HAT inh -5, Cmpd fluor yeast 103, CaMdr1 efflux inh 0, Cdr2 pump inh 112 and CaCdr1 efflux inh 0.
For Cc1nc(C(=O)Nc2ccc(Cl)cc2Cl)nn1-c1cc(OC(C)C)c(Cl)cc1Cl the results were PDI inh -11, Efflux pump inh 1.3*, PvdQ acylase -9, Rtt109 HAT inh 0, Cmpd fluor yeast 113, CaMdr1 efflux inh 0, Cdr2 pump inh 105 and CaCdr1 efflux inh 0.
`CN(C)CCCNC(=S)/N=c1\sccn1Cc1ccccc1Cl` gave PDI inh 1, Efflux pump inh 0, ERp5 block -4, PvdQ acylase -8 and Rtt109 HAT inh 7.
COc1cc(/C=C/C(=O)c2ccc([N+](=O)[O-])o2)ccc1O was read as PDI inh -4, Efflux pump inh 0.8*, ERp5 block 4, PvdQ acylase 14, Rtt109 HAT inh 2, Cmpd fluor yeast 188, CaMdr1 efflux inh 0, Cdr2 pump inh 161 and CaCdr1 efflux inh 0.
`CN1c2ccccc2C(C)(C)[C@]12C=Cc1cc(O)ccc1O2` gave PDI inh 11, Efflux pump inh 0, PvdQ acylase -17 and Rtt109 HAT inh 4.
Screening S=C(Nc1ccc(Cl)cc1Cl)N1CCCCC1 returned PDI inh -4, Efflux pump inh 16*, PvdQ acylase -10, Rtt109 HAT inh -34, Cmpd fluor yeast 98, CaMdr1 efflux inh 0, Cdr2 pump inh 112 and CaCdr1 efflux inh 0.
`O=C(NCc1ccc(F)cc1)c1noc2c1CCCC2` gave PDI inh 0, Efflux pump inh 0.9*, ERp5 block 2, PvdQ acylase -11, Rtt109 HAT inh -20, Cmpd fluor yeast 83, CaMdr1 efflux inh 0, Cdr2 pump inh 95 and CaCdr1 efflux inh 0.
C[C@@H]1CCCCO[C@@H](CN(C)C(=O)CCCN(C)C)[C@H](C)CN([C@H](C)CO)C(=O)c2cc(NC(=O)C3CCCCC3)ccc2O1 was read as ERp5 block 1.
`CSc1ccccc1OC1CCN(Cc2ccccc2)CC1` gave PDI inh -6, Efflux pump inh 5.8*, PvdQ acylase -11, Rtt109 HAT inh 7, Cmpd fluor yeast 102, CaMdr1 efflux inh 0, Cdr2 pump inh 101 and CaCdr1 efflux inh 0.
`O=C(COC(=O)[C@H](Cc1ccccc1)NC(=O)c1cccs1)NC1CCCCC1` gave PDI inh 1, Efflux pump inh 18*, PvdQ acylase -11, Rtt109 HAT inh 0, Cmpd fluor yeast 104, CaMdr1 efflux inh 0, Cdr2 pump inh 109 and CaCdr1 efflux inh 0.
For CN(C)C(=O)C[C@H]1CC[C@H]2[C@@H](COc3ccc(NS(=O)(=O)c4cccc(F)c4)cc3C(=O)N2C)O1 the results were ERp5 block -4.
`COc1cc(OC)cc(C(=O)NC(=S)Nc2ccc3[nH]c(=O)[nH]c3c2)c1` gave PDI inh -2, Efflux pump inh 0, ERp5 block 1, PvdQ acylase -7 and Rtt109 HAT inh -11.
